TRHR PAM – qHTS for Small Molecule Agonists and Allosteric Enhancers of Human TRH Receptor: Primary Screen for Enhancers; Thyrotropin-releasing hormone receptor (Homo sapiens), P34981; enhancement, % at 2 µM; hit rate 0.66% among 360,000; TRHR cells, fluo-8 calcium fluorescence, EC20 TRH enhancement; AID 493056, 2011; in the data active = enhancement above about 30%; also: 0% is about no effect
Target sequence (P34981 whole entry, looked up): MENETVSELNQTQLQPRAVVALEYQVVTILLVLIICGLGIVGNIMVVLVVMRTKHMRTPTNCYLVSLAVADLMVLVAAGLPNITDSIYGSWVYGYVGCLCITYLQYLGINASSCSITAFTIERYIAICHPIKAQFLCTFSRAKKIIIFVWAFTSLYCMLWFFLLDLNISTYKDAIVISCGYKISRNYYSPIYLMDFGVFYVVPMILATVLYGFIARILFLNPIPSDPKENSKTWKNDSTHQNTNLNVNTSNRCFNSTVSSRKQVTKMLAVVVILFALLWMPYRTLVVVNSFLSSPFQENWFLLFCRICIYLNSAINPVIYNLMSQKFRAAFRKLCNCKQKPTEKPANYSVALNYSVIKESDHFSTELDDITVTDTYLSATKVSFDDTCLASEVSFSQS
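TRHR-expressing cells loaded with fluo-8 calcium dye were read kinetically (ex 480/em 530) during compound addition, then stimulated with an EC20 of TRH (10 nM final). Enhancement of the Gq-mediated intracellular calcium response was scored.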
D1 potentiator – Potentiators of Human D1 Dopamine Receptor: qHTS | D(1A) dopamine receptor (Homo sapiens), P21728 | HEK293 TREx D1 cells, calcium flux, dopamine EC20 potentiation | potentiation, % at 10 µM | hit rate 0.036% among 360,000 | AID 504651, 2011; in the data active = potentiation above about 30%; also: 0% is about no effect
LDHA block – qHTS assay for inhibitors of human lactate dehydrogenase; purified LDHA, NADH/diaphorase-resazurin fluorescence; stronger effect = lower value; hit rate 0.15% among 480,000; activity change, % (values are at about 110 or 230 µM); in the data active = activity change below about -30%;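 also: plate controls were DMSO wells for no effect and wells without enzyme for full effect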
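Remaining NADH was detected by diaphorase (0.133 mg/mL) converting 37 µM resazurin to fluorescent resorufin, read at 0 and 20 minutes. The preceding 5-minute room-temperature reaction used 2 nM LDHA, 0.2 mM sodium pyruvate and 0.06 mM NADH at pH 7.4.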
TRHR ag – qHTS for Small Molecule Agonists and Allosteric Enhancers of Human TRH Receptor: Primary Screen for Agonists. TRHR cells, calcium flux fluo-8, FDSS agonist mode. activation, % at 2 µM. hit rate 0.18% among 360,000; also: 0% is about no effect
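TRHR-expressing cells loaded with fluo-8 calcium dye; 23 nL library compound pin-transferred, kinetic FDSS fluorescence (Ex 480/Em 530) recorded about 180 s for agonist-induced calcium release, before a 10 nM TRH EC20 addition for potentiator mode.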
D1 antag – Antagonist of Human D 1 Dopamine Receptor: qHTS; HEK293 TREx D1 cells, calcium flux, dopamine EC80; stronger effect = lower value; activity change, negative = inhibition, % at 10 µM; hit rate 3.2% among 360,000; AID 504652, 2011; in the data active = activity change below about -30%; also: % is scaled to controls: 0 for no effect and ±100 for the full control effect
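Antagonism measured as reduced calcium response to an EC80 dopamine addition following 180 s compound pre-read; cells were inducible HEK293 Trex D1 plated overnight at 30 C, read kinetically at 1 cycle/sec.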
D1 ag – Allosteric Agonists of the Human D1 Dopamine Receptor: qHTS; D(1A) dopamine receptor (Homo sapiens), P21728; activation, % at 2 µM; hit rate 1% among 360,000; HEK293 T-REx D1 cells, calcium flux, agonist mode; also: 0% is about no effect
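Agonism was scored from calcium flux recorded over 180 s (1 read/s) after pintool compound addition, following a 10-cycle baseline. Cells were inducible force-coupled HEK293 TREx D1, plated overnight at 30 C and loaded with no-wash calcium dye.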
An asterisk follows results filed as active; . = not tested or not shown; ! = repeats disagree. This is a sample that favours compounds with a hit; in the whole collection about 3.6% have one here. Rule as the data show it, unless noted: active = activation above about 30%; inactive = the rest.

SMILES | TRHR PAM | D1 potentiator | LDHA block | TRHR ag | D1 antag | D1 ag
O=C(Nc1cccc(C(F)(F)F)c1)C1C2CCC3C(CCC21)C3(Cl)Cl (stereo unspecified) | . | . | 3 | . | . | .
CCN(C(=O)c1ccc2c(=O)n3c(nc2c1)CCCCC3)c1cc(C)ccc1C | 3 | -3 | -2 | 0 | -52* | 0
O=[N+]([O-])c1cc(C(F)(F)F)ccc1NC(c1ccccc1)c1ccccn1 (stereo unspecified) | . | . | 5 | . | . | .
O=C(NCCc1nnc2ccc(N3CCCCCC3)nn12)c1ccccc1 | -1 | -12 | -8 | 5 | -31* | 41*
Cc1ccc(C)c(C(=O)COC(=O)c2ccccc2N2C(=O)C3C4CCC(C4)C3C2=O)c1 (stereo unspecified) | 17 | -5 | -6 | -1 | -42* | 15
CCOc1c(Br)cc(C(=O)Oc2cccc(F)c2)cc1OC | . | . | -2 | . | . | .
CCOc1ccc(Cn2nnc(C(=O)NCCc3ccccc3)c2N)cc1 | 1 | . | 0 | 0 | -10 | 6
CCN(c1cccc(C)c1)S(=O)(=O)c1ccc(-c2ccc(=O)[nH]n2)o1 | 7 | 9 | -2 | 0 | 25 | 1
Oc1ccc(-c2nc(-c3ccc(Cl)s3)cs2)cc1 | . | . | 6 | . | . | .
COc1ccccc1CNC(=O)/C=C/c1cc2c(cc1Br)OCO2 | 0 | -1 | -8 | 0 | -30* | 8
Cc1ccc2cc(CN(Cc3cccs3)Cc3nnnn3C(C)(C)C)c3nnnn3c2c1 | 32* | -6 | . | 0 | -5 | 3
COC(=O)c1ccc(NC(=O)c2cccc(OC)c2)cc1 | -9 | -3 | -5 | -1 | -52* | 23
CC(=O)Nc1ccc(S(=O)(=O)Nc2cccc3cccnc23)cc1 | -1 | -7 | 8 | 1 | -55* | 2
COc1ccc(/C=C(\C#N)C(=O)OCC(=O)NCc2ccccc2)cc1 | 0 | 1 | -6 | 0 | 0 | 0
O=C(CSc1nc2ccccc2s1)c1ccc2c(c1)OCCCO2 | . | . | 5 | . | . | .
Cc1ncsc1CCOC(=O)c1cccc([N+](=O)[O-])c1 | 2 | -8 | -1 | -1 | -33*! | 8
Cc1c(C(=O)N(C)C2CCN(CCc3ccccn3)CC2)oc2ccccc12 | . | . | -6 | . | . | .
CCc1cccc(C)c1Nc1nc(N)c(C(=O)c2ccc(OC)cc2)s1 | . | . | 5 | . | . | .
O=C1CCNc2ccc(-c3ccccc3)cc21 | 9 | -8 | 0 | 17 | -13 | 68*
NS(=O)(=O)c1ccc(CCNC(=O)C2CCN(S(=O)(=O)c3ccccc3)CC2)cc1 | 15 | -8 | -10 | 0 | -14 | 7
COc1ccc(Br)cc1CN1CCCC(C(=O)N2CCCCCC2)C1 (stereo unspecified) | -3 | -6 | -33* | 0 | -34* | 5
CC(Sc1cccc2cccnc12)C(=O)NC(=O)NC(C)(C)C (stereo unspecified) | . | . | 1 | . | . | .
COc1nc2ccccc2cc1-c1noc(-c2ccccc2)n1 | . | . | -9 | . | . | .
CCN(CC)S(=O)(=O)c1ccc2[nH]c(=O)cc(C(=O)N(C)CC3CC3)c2c1 | . | . | -2 | . | . | .
Cc1ccc(-c2nc(N3CCN(S(=O)(=O)c4ccc(F)cc4)CC3)c3ccc(Cl)cc3n2)cc1 | 1 | 1 | -4 | -1 | -41* | 3
SMILES | TRHR PAM | D1 potentiator | LDHA block | TRHR ag | D1 antag | D1 ag
S=c1n(/N=C/c2ccc(Br)cc2)cnn1Cc1ccccc1Cl | . | . | 3 | . | . | .
Cc1ccc(Cl)cc1NC(=O)CCS(=O)(=O)c1ccc2c(c1)n(C)c(=O)c(=O)n2C | 24 | 0 | 3 | -1 | -35* | 2
O=C(CCCc1nc2ccccc2s1)NCc1ccccc1F | -3 | 6 | -4 | -1 | -42* | 2
Cc1ccc(C2=NC(C)(C)N=C2SCC(=O)Nc2ccc(Br)c(C)c2)cc1 | . | . | -5 | . | . | .
C/C(=N\NC(=O)c1ccco1)c1ccc(NC(=O)c2ccccc2)cc1 | 1 | -7 | -16 | 0 | -33* | 4
CN1/C(=C\C(=O)COC(=O)c2ccccc2O)C(C)(C)c2ccccc21 | 0 | -5 | -2 | 0 | -5 | 7

Assay outcomes deposited in PubChem by National Center for Advancing Translational Sciences (NCATS).
